Laboratory results: PubChem BioAssay

Columns and labels:
[1] = test system: Human papillomavirus type 1a protein E7 (residues 44-93); test: HPV1a E7 fragment binders on microarrays, primary screen, biochemical, small-molecule microarray, residues 44-93, 635 nm fluorescence (AID 1108); settings: small-molecule microarray binding, fluorescence 635 nm; higher = more signal;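 further: E7 fragment applied at 1 µg/mL in TBST for 1 h at 4 C; score combines spot fluorescence with its signal to noise ratio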
[2] = modulators of HCV replicon luciferase signal, primary screen, HCV replication inhibitor project, Huh7 cells, luciferase reporter (AID 1109); settings: 48 h, higher = more signal;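 further: huh7 hepatoma cells harbouring a luciferase neomycin HCV replicon reporter; luciferase luminescence as measure of HCV replicon replication; test concentration not given here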
[3] = molecular target: Left-right determination factor 2 (Homo sapiens) (UniProt O00292); test: LEFTY2 binders on small-molecule microarrays, primary screen, biochemical, small-molecule microarray, 635 nm fluorescence scan (AID 1110); settings: LEFTY2 binding, higher = more signal
Chain of Left-right determination factor 2 (Homo sapiens) (O00292 whole entry, looked up): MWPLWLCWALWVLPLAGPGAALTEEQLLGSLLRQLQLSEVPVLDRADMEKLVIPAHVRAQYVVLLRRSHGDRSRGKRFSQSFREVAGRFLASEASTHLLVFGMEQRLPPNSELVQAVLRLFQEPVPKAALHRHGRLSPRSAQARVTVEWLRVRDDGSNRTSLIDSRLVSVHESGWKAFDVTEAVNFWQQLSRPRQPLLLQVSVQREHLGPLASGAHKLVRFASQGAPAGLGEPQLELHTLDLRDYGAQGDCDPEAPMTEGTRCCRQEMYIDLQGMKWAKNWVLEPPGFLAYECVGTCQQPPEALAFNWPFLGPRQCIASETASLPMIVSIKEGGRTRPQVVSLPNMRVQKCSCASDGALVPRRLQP

[4] = molecular target: Calmodulin-1 (Homo sapiens) (UniProt P0DP23); test: CALM1 binders on microarrays, EGTA buffer, profiling panel, biochemical, small-molecule microarray, Cy5-labelled CALM1 (AID 1111); settings: Cy5-CALM1 binding fluorescence, higher = more signal;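 further: labelled calmodulin applied in Tris saline Tween buffer holding calcium plus EGTA and DTT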
[5] = molecular target: Calmodulin-1 (Homo sapiens) (UniProt P0DP23); test: calcium-bound CALM1 binders on microarrays, profiling panel, artefact control for SMM control-protein annotation, biochemical, small-molecule microarray, Cy5-labelled CALM1, plus calcium (AID 1112); settings: Cy5-CALM1 binding fluorescence, higher = more signal;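 further: score merges spot fluorescence with signal to noise from triplicate slides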
[6] = small-molecule microarray binders of probe aWnt5a, primary screen, biochemical, biotinylated probe, 635/667 nm fluorescence (AID 1113); settings: higher = more signal;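 further: score merges 667 nm fluorescence intensity with signal-to-noise per printed feature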
[7] = small-molecule microarray binders of probe aShh, primary screen, biochemical, biotinylated probe, 635/667 nm fluorescence (AID 1114); settings: higher = more signal;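 further: probe is biotin-labelled aShh protein from a stem cell growth factor screen; measures binding of labelled protein to compounds printed on the slide; score merges feature fluorescence at 667 nm with signal-to-noise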
[8] = small-molecule microarray binders of probe aNog, primary screen, biochemical, biotinylated probe, 635/667 nm fluorescence (AID 1115); settings: higher = more signal;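 further: probe is biotinylated aNog protein used at 0.15 µg/mL for 1 h at 4 C; z-score combines 667 nm fluorescence of each spot with its signal to noise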
[9] = molecular target: Torsin-1A-interacting protein 1 (Homo sapiens) (UniProt Q5JTV8); test: LAP1 binders from COS7 cell lysate, primary screen, small-molecule microarray, 635/667 nm fluorescence (AID 1116); settings: COS7-hLAP1 lysate binding, 635 nm fluorescence, higher = more signal
Chain of Torsin-1A-interacting protein 1 (Homo sapiens) (Q5JTV8 whole entry, looked up): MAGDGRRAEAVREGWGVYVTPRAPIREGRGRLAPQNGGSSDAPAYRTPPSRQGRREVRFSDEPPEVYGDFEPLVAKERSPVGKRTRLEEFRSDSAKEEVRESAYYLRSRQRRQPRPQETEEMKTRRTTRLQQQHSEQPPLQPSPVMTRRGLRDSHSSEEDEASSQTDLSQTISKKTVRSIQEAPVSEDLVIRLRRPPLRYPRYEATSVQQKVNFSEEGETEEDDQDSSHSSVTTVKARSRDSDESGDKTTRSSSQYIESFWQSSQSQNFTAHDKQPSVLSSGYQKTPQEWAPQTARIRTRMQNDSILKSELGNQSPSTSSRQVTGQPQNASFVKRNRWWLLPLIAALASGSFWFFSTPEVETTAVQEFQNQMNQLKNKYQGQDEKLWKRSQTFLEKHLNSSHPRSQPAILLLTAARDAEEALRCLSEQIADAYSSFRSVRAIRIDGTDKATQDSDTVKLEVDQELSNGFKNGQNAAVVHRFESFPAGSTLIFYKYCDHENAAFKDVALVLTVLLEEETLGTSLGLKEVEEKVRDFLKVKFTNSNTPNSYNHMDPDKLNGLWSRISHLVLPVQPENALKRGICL

[10] = molecular target: Alpha-bungarotoxin (Bungarus multicinctus) (UniProt P60615); test: alpha-bungarotoxin binders on microarray, profiling panel, artefact control for SMM control protein annotation, biochemical, small-molecule microarray, Alexa647 label, 635/667 nm fluorescence (AID 1117); settings: alpha-BTX-A647 binding fluorescence, higher = more signal
Chain of Alpha-bungarotoxin (Bungarus multicinctus) (P60615 whole entry, looked up): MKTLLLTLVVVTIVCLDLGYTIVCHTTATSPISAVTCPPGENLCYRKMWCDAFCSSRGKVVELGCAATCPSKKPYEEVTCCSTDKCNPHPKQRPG

Molecule `C=CCN1C(=O)[C@]2(Cc3ccccc31)N=C(c1ccc(OCCCO)cc1)O[C@@H]2c1ccccc1` has a composite z-score [1] of 1.41, a z-score [2] of -2.74 and a composite z-score [3] of 0.319. It also gave a composite z-score [4] of 0.731, a composite z-score [5] of -0.313 and a composite z-score [6] of 0.219. It also gave a composite z-score [7] of -0.108, a composite z-score [8] of 0.431 and a composite z-score [9] of 1.75. The composite z-score [10] was 0.152.

With `CN(C)CCCCCCNC(=O)[C@@H]1C[C@@H]2C(=O)N[C@@H](Cc3ccccc3)C(=O)N2[C@@H]1c1cccc(OCCO)c1` the composite z-score [1] was 1.39, the z-score [2] was 1.73 and the composite z-score [3] was 0.637. For the same molecule, the composite z-score [4] was -0.345, the composite z-score [5] was -0.287 and the composite z-score [6] was -0.0472. The composite z-score [7] was 0.0756, the composite z-score [8] was 0.109 and the composite z-score [9] was 1.93. The composite z-score [10] was 2.64.

Molecule `C=CCC(OC(C)=O)[C@@H]1[C@@H](N(Cc2ccc(-c3cccc(C(F)(F)F)c3)o2)C(=O)Cc2ccc(OC)cc2)c2cc(OCCCO)ccc2N1C(=O)Cc1ccc(OC)cc1` (stereo not given in full) has a composite z-score [1] of -0.641, a z-score [2] of -1.46 and a composite z-score [3] of -0.606. It also gave a composite z-score [4] of -0.503, a composite z-score [5] of -1.26 and a composite z-score [6] of -0.203. The composite z-score [7] was -0.0035, the composite z-score [8] was -0.196 and the composite z-score [9] was -0.347. It also gave a composite z-score [10] of -0.132.

Work on `O=c1cccc(-c2ccccc2)o1` yielded a composite z-score [1] of -0.815, a z-score [2] of -0.144 and a composite z-score [3] of -0.491. The composite z-score [4] was -0.604, the composite z-score [5] was -0.108 and the composite z-score [6] was -0.0863. For the same molecule, the composite z-score [7] was 0.0141, the composite z-score [8] was -0.295 and the composite z-score [9] was -0.0971. The composite z-score [10] was -0.0278.

With `CC1CC/C=C\[C@H]2OC34C=CCN(Cn5nnc6ccccc65)C(=O)[C@H]3N(CCCO)C(=O)[C@@H]4C2C(=O)O1` (stereo not given in full) the composite z-score [1] was -0.311, the z-score [2] was -0.486 and the composite z-score [3] was -1.28. It also gave a composite z-score [4] of -0.484, a composite z-score [5] of 0.25 and a composite z-score [6] of -0.228. The composite z-score [7] was 0.0121, the composite z-score [8] was -0.201 and the composite z-score [9] was 0.479. It also gave a composite z-score [10] of -0.744.

`COc1ccc([Si](C)(C)[C@@H]2[C@@H](CCO)O[C@]3(C(=O)N(Cc4cccc(N(C=O)c5ccccc5)c4)c4ccccc43)[C@H]2C)cc1` showed a composite z-score [1] of -0.179, a z-score [2] of -4.85 and a composite z-score [3] of -0.223. The composite z-score [4] was 1.13, the composite z-score [5] was 1.09 and the composite z-score [6] was -0.176. For the same molecule, the composite z-score [7] was 0.0611, the composite z-score [8] was -0.0002 and the composite z-score [9] was 0.494. It also gave a composite z-score [10] of 0.956.

Work on `O=C1O[C@@H](c2ccccc2)[C@@H](c2ccccc2)N2[C@@H](c3ccccc3OCCO)[C@]3(C(=O)Nc4ccc(C#CC5(O)CCCCCC5)cc43)[C@@H](C(=O)NC[C@H](O)c3ccccc3)[C@H]12` yielded a composite z-score [1] of 1.41, a z-score [2] of -3.23 and a composite z-score [3] of -0.24. The composite z-score [4] was 0.819, the composite z-score [5] was 0.923 and the composite z-score [6] was 0.0912. It also gave a composite z-score [7] of 0.681, a composite z-score [8] of 1.86 and a composite z-score [9] of 0.0197. The composite z-score [10] was 0.728.

`CC(C)NC(=O)[C@@H]1c2ccccc2C(=O)N(C2CCCCC2)[C@H]1c1ccc(CO)cc1` gave a composite z-score [1] of 1.13, a z-score [2] of -1.48 and a composite z-score [3] of 0.0474. It also gave a composite z-score [4] of 0.166, a composite z-score [5] of 0.808 and a composite z-score [6] of 0.0279. The composite z-score [7] was -0.195, the composite z-score [8] was 0.342 and the composite z-score [9] was 0.416. It also gave a composite z-score [10] of 1.01.

`COCCOC(=O)N1C(=O)[C@@]2(c3cc(C#CC4=CCCCC4)ccc31)[C@H](c1ccc(OCCO)cc1)N1[C@H](c3ccccc3)[C@H](c3ccccc3)OC(=O)[C@H]1[C@@H]2C(=O)Nc1nc2ccccc2s1` gave a composite z-score [1] of 1.23, a z-score [2] of -1.87 and a composite z-score [3] of 0.172. For the same molecule, the composite z-score [4] was 1.57, the composite z-score [5] was -0.386 and the composite z-score [6] was -0.001. For the same molecule, the composite z-score [7] was 0.275, the composite z-score [8] was -0.45 and the composite z-score [9] was 0.993. For the same molecule, the composite z-score [10] was 0.656.

`Oc1ccc2cc[n+](Cc3cccc(OC(F)(F)F)c3)cc2c1` showed a composite z-score [1] of -0.112, a z-score [2] of -0.114 and a composite z-score [3] of 0.939. For the same molecule, the composite z-score [4] was -0.582, the composite z-score [5] was -0.77 and the composite z-score [6] was -0.152. For the same molecule, the composite z-score [7] was 0.0515, the composite z-score [8] was -0.85 and the composite z-score [9] was -0.0554. It also gave a composite z-score [10] of 0.266.

`C=CCC(OC(C)=O)[C@@H]1[C@@H](N(Cc2cc3ccccc3o2)C(=O)c2ccc(-c3ccccc3)cc2)c2cc(OCCCO)ccc2N1C(=O)Cc1ccc2ccccc2c1` (stereo not given in full) showed a composite z-score [1] of 0.006, a z-score [2] of -0.532 and a composite z-score [3] of -0.36. The composite z-score [4] was -0.27, the composite z-score [5] was 0.459 and the composite z-score [6] was -0.0704. For the same molecule, the composite z-score [7] was -0.0709, the composite z-score [8] was -0.267 and the composite z-score [9] was 0.0452. It also gave a composite z-score [10] of 0.738.

`CC(C)(C)OC(=O)CC[C@@]1(C(N)=O)N=C(c2ccc(OCCCO)cc2)O[C@@H]1c1ccccc1N=[N+]=[N-]` showed a composite z-score [1] of 1.2, a z-score [2] of 3.02 and a composite z-score [3] of -0.038. It also gave a composite z-score [4] of 1.03, a composite z-score [5] of 0.774 and a composite z-score [6] of -0.0125. It also gave a composite z-score [7] of 0.0796, a composite z-score [8] of -0.504 and a composite z-score [9] of 1.12. It also gave a composite z-score [10] of 1.22.

`COc1ccc([Si](C)(C)[C@@H]2[C@@H](CCn3cc([C@H](O)c4ccccc4)nn3)O[C@]3(C(=O)N(C)c4ccccc43)[C@H]2C)cc1` gave a composite z-score [1] of -0.0859, a z-score [2] of -2.32 and a composite z-score [3] of 0.0661. It also gave a composite z-score [4] of -0.069, a composite z-score [5] of -0.288 and a composite z-score [6] of -0.197. For the same molecule, the composite z-score [7] was -0.0769, the composite z-score [8] was -0.223 and the composite z-score [9] was -0.173. For the same molecule, the composite z-score [10] was 0.0489.

Molecule `O=C1O[C@@H](c2ccccc2)[C@@H](c2ccccc2)N2[C@@H](c3ccc(O)cc3)[C@]3(C(=O)Nc4ccc(C#CCCO)cc43)[C@@H](C(=O)N3CCCCCCC3)[C@H]12` has a composite z-score [1] of 0.777, a z-score [2] of -1.18 and a composite z-score [3] of 0.51. It also gave a composite z-score [4] of 2.37, a composite z-score [5] of 1.05 and a composite z-score [6] of 0.861. It also gave a composite z-score [7] of -0.116, a composite z-score [8] of 2.68 and a composite z-score [9] of 3.66. For the same molecule, the composite z-score [10] was 2.14.

Work on `CCOC(=O)C[C@H]1[C@H](OC(=O)c2ccc(C(=O)c3ccccc3)cc2)[C@@H](NC(=O)c2ccc3ccccc3n2)c2cc(OCCCO)ccc2N1C(=O)c1ccc2ccccc2n1` yielded a composite z-score [1] of 1.03, a z-score [2] of -0.931 and a composite z-score [3] of 0.691. The composite z-score [4] was 0.338, the composite z-score [5] was -0.59 and the composite z-score [6] was 0.0761. For the same molecule, the composite z-score [7] was -0.0904, the composite z-score [8] was -0.158 and the composite z-score [9] was 1.92. It also gave a composite z-score [10] of 0.583.

For `CN(C)CCCC[C@@H]1NC(=O)[C@@H]2C[C@H](C(=O)NCCCCCCN)[C@H](c3ccc(O)cc3)N2C1=O`, the composite z-score [1] was 1.42, the z-score [2] was -0.379 and the composite z-score [3] was 0.984. It also gave a composite z-score [4] of 0.98, a composite z-score [5] of 1.02 and a composite z-score [6] of 0.178. It also gave a composite z-score [7] of 0.584, a composite z-score [8] of -0.172 and a composite z-score [9] of 1.7. It also gave a composite z-score [10] of 0.629.

Work on `CO[C@H]1O[C@H](CO)[C@@H](OC(=O)Nc2cccc(F)c2)[C@H](OC(=O)Nc2ccccc2-c2ccccc2)[C@@H]1OC(=O)Nc1ccccc1-c1ccccc1` yielded a composite z-score [1] of 1.16, a z-score [2] of -3.61 and a composite z-score [3] of 0.343. It also gave a composite z-score [4] of 1.95, a composite z-score [5] of 0.283 and a composite z-score [6] of 0.0825. It also gave a composite z-score [7] of 0.0684, a composite z-score [8] of -0.268 and a composite z-score [9] of 1.47. It also gave a composite z-score [10] of 1.96.
